Test results published in the supplement of paper PMC11732987, “Enantioselective OTUD7B fragment discovery through chemoproteomics screening and high-throughput optimisation” (Communications Chemistry, 2025).

How the values were obtained:
Assay in all cases: log2 ratio of Biotin-Ahx-Ub-VS probe labelling (fragment/DMSO); higher = less target engagement (more negative = stronger competition), active = hit call of the paper (q ≤ 0.05, log2 ratio ≤ -1)
Conditions in all cases: compound concentration: 200 uM; treatment time: 3 h
USP42 = biological target: T1, USP42 (UniProt Q9H9J4)
T1 sequence (whole entry): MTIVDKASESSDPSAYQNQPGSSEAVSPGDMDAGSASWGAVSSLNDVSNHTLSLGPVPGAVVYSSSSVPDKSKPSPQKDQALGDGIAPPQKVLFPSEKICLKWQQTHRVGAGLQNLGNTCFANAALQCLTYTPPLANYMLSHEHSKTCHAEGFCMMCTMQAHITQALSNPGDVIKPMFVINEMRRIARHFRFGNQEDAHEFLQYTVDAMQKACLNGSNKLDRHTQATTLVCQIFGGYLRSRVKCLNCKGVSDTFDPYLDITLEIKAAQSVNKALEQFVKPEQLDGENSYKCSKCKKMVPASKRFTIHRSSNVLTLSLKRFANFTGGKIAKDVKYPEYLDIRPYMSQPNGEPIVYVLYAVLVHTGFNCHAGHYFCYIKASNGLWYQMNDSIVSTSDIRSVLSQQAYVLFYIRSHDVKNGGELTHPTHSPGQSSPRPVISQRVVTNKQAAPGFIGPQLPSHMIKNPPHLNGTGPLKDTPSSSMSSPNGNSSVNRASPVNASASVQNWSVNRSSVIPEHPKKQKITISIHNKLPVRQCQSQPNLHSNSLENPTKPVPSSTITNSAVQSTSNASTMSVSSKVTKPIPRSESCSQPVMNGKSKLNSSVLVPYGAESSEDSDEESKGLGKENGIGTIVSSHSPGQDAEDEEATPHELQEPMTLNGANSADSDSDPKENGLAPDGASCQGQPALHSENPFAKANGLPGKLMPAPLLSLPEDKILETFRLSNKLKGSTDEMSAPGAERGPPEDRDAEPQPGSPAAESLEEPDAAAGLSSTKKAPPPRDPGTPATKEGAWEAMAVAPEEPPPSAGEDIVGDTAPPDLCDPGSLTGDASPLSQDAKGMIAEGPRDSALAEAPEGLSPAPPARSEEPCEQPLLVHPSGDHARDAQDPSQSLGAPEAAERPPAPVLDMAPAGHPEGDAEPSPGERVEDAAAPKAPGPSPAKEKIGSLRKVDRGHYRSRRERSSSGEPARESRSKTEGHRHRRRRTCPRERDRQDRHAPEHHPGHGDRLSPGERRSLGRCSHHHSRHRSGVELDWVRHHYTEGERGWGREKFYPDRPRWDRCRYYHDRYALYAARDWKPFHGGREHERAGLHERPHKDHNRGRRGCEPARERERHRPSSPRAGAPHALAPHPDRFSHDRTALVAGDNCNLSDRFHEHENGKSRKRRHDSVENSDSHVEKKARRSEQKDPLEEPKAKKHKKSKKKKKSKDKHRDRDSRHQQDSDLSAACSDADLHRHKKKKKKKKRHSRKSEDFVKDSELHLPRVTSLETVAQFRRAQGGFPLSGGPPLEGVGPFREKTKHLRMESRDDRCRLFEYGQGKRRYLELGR
Procedure, shortened: (§1)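 Labelled DUBs from HEK293T lysate were NeutrAvidin-enriched, digested with LysC and trypsin, and run by diaPASEF LC-MS/MS. Before that, each 495 µg sample in Tris/CHAPS/IGEPAL buffer with protease inhibitors was treated in triplicate with fragment at 200 µM or vehicle for 3 h, then with Biotin-Ahx-Ub-VS at 0.5 µM final for 1 h. Values are average log2 ratios of fragment over vehicle by unpaired t-test, based on global-median-normalised Spectronaut label-free quantities from proteins with ≥2 unique peptides.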

USP46 = USP46 (UniProt P62068)
Procedure, shortened: as §1

USP47 = biological target: T2, USP47 (UniProt Q96K76)
T2 sequence (whole entry): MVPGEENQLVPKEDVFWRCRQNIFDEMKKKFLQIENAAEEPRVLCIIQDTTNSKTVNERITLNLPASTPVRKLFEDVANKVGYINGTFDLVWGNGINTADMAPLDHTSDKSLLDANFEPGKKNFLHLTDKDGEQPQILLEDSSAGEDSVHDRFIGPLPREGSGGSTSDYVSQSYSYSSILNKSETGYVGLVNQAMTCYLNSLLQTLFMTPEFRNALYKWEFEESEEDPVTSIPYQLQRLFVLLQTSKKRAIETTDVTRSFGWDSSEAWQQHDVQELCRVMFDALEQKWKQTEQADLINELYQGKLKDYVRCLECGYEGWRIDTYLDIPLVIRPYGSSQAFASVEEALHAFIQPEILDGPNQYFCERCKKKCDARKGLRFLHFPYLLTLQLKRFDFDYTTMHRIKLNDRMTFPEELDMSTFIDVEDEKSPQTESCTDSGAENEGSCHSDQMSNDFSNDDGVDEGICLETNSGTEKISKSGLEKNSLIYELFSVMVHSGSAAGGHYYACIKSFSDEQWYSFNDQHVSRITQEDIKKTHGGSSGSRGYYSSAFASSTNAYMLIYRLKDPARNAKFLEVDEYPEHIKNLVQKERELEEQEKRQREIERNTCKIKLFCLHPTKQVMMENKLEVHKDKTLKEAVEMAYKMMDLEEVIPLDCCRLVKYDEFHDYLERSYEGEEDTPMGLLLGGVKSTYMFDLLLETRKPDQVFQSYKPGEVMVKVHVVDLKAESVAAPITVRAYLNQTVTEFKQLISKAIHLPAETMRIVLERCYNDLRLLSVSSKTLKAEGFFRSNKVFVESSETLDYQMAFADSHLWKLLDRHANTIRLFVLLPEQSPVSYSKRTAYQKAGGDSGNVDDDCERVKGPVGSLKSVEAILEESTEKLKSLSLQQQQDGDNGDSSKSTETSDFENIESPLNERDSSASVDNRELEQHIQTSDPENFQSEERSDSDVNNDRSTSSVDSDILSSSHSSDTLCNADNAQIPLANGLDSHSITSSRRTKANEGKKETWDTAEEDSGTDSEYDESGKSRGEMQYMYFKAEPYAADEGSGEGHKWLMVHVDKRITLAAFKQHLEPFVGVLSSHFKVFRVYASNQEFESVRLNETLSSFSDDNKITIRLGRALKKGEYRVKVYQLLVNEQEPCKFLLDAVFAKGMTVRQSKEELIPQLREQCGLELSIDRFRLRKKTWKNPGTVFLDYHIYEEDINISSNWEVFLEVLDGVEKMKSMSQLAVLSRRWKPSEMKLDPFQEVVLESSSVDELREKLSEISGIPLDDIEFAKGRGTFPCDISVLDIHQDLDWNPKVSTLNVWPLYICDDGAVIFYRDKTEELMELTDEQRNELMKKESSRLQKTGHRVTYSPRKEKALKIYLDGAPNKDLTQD
Procedure, shortened: as §1

USP48 = biological target: T3, USP48 (UniProt Q86UV5)
T3 sequence (whole entry): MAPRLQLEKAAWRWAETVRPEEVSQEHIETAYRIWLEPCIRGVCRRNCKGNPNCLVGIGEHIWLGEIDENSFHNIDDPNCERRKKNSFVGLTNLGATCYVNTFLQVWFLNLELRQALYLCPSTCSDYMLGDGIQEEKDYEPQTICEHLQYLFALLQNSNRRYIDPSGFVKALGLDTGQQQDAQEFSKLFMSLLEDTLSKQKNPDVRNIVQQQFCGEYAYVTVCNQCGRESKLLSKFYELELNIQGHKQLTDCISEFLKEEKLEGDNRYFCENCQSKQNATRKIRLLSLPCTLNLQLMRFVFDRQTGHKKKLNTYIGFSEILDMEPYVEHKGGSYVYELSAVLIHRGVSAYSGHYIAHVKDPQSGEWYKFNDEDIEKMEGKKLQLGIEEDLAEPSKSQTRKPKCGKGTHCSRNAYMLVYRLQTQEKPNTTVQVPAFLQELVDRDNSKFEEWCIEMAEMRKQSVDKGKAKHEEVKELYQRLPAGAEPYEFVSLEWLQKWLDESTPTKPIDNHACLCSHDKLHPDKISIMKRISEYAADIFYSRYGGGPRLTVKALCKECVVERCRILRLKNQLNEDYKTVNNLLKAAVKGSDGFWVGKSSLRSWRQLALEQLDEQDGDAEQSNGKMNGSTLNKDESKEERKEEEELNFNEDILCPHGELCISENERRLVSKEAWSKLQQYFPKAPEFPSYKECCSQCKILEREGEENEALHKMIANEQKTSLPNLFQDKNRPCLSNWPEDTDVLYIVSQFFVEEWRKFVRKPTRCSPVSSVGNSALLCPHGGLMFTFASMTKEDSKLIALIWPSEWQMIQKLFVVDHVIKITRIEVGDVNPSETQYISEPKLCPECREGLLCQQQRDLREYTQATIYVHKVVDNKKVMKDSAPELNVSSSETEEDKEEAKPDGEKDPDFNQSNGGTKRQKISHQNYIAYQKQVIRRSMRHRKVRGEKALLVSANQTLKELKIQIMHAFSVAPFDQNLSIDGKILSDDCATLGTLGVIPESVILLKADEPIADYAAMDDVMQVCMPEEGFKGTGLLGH
Procedure, shortened: as §1

USP5 = biological target: T4, USP5 (UniProt P45974)
T4 sequence (whole entry): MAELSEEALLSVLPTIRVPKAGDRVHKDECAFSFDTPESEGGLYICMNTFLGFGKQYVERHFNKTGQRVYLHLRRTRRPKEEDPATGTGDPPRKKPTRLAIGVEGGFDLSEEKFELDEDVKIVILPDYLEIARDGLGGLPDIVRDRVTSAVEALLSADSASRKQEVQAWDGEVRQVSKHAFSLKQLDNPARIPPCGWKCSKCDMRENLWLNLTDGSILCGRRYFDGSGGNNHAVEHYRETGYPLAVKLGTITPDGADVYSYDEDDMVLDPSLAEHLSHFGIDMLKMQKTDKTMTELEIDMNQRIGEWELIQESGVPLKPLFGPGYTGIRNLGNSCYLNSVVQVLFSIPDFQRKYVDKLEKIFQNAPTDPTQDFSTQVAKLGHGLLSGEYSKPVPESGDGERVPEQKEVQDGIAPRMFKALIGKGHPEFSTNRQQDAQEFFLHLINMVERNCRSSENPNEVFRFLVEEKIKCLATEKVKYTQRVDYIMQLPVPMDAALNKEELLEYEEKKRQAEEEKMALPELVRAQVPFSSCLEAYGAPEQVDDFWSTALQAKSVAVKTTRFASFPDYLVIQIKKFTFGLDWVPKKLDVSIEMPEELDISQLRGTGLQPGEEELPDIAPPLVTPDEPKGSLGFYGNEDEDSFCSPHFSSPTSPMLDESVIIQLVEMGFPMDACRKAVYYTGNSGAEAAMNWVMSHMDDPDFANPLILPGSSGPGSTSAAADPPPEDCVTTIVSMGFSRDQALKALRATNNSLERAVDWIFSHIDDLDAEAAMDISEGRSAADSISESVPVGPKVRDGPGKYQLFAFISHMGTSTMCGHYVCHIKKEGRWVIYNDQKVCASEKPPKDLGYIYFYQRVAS
Procedure, shortened: as §1

USP54 = USP54 (UniProt Q70EL1)
Procedure, shortened: as §1

USP7 = USP7 (UniProt Q93009)
Procedure, shortened: as §1

USP8 = biological target: T5, USP8 (UniProt P40818)
T5 sequence (whole entry): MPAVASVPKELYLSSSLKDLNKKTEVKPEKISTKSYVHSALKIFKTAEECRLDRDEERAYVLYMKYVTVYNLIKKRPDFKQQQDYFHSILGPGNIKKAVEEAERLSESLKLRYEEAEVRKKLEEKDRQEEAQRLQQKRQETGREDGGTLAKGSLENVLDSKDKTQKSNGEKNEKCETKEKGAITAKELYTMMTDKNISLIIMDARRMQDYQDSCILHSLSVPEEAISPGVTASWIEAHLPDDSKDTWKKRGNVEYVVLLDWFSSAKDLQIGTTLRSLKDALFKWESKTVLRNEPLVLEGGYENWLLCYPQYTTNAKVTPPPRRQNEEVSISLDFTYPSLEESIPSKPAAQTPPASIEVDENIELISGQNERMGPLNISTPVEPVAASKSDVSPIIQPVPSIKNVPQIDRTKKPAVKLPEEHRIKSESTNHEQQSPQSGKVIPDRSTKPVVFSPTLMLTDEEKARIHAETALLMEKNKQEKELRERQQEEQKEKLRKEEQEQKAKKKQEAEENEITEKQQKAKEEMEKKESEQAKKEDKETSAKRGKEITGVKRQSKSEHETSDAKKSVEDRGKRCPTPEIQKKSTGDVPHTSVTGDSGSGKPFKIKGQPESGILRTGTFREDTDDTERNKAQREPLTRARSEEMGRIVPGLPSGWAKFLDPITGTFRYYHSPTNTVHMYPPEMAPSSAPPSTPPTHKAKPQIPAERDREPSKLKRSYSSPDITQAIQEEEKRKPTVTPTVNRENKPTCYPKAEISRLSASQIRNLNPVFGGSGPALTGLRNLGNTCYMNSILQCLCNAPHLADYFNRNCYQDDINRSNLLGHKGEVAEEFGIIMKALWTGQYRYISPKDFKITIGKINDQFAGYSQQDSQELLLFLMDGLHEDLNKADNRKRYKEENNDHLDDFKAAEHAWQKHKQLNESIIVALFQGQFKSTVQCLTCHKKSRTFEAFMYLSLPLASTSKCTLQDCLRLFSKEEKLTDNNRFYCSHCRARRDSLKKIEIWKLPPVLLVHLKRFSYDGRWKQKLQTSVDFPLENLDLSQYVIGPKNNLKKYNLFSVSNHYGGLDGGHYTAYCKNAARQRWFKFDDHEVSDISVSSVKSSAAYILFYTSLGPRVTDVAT
Procedure, shortened: as §1

USP9X = USP9X (UniProt Q93008)
Procedure, shortened: as §1

UniProt O00487 = biological target: UniProt O00487
Procedure, shortened: as §1

Measured: log2 ratio of Biotin-Ahx-Ub-VS probe labelling

Chain of USP46 (P62068 whole entry): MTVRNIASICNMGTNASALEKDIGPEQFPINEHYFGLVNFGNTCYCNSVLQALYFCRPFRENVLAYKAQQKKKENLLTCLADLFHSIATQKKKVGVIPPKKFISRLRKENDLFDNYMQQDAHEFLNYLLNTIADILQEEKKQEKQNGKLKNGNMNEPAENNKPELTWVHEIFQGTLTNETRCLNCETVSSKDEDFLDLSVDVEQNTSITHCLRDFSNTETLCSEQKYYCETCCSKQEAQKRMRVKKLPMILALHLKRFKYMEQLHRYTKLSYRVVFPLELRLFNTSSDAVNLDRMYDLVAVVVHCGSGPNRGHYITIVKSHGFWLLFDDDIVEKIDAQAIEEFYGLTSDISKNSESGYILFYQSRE
Chain of UniProt O00487 (O00487 whole entry): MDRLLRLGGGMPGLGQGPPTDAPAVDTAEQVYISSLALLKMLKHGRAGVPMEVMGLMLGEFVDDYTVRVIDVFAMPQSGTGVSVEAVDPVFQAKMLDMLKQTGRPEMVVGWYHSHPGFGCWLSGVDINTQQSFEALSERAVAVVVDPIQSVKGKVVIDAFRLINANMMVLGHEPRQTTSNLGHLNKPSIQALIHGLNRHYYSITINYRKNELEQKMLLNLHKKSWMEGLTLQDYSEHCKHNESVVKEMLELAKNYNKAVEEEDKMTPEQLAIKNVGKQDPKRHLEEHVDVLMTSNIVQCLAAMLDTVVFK
Chain of USP9X (Q93008 whole entry): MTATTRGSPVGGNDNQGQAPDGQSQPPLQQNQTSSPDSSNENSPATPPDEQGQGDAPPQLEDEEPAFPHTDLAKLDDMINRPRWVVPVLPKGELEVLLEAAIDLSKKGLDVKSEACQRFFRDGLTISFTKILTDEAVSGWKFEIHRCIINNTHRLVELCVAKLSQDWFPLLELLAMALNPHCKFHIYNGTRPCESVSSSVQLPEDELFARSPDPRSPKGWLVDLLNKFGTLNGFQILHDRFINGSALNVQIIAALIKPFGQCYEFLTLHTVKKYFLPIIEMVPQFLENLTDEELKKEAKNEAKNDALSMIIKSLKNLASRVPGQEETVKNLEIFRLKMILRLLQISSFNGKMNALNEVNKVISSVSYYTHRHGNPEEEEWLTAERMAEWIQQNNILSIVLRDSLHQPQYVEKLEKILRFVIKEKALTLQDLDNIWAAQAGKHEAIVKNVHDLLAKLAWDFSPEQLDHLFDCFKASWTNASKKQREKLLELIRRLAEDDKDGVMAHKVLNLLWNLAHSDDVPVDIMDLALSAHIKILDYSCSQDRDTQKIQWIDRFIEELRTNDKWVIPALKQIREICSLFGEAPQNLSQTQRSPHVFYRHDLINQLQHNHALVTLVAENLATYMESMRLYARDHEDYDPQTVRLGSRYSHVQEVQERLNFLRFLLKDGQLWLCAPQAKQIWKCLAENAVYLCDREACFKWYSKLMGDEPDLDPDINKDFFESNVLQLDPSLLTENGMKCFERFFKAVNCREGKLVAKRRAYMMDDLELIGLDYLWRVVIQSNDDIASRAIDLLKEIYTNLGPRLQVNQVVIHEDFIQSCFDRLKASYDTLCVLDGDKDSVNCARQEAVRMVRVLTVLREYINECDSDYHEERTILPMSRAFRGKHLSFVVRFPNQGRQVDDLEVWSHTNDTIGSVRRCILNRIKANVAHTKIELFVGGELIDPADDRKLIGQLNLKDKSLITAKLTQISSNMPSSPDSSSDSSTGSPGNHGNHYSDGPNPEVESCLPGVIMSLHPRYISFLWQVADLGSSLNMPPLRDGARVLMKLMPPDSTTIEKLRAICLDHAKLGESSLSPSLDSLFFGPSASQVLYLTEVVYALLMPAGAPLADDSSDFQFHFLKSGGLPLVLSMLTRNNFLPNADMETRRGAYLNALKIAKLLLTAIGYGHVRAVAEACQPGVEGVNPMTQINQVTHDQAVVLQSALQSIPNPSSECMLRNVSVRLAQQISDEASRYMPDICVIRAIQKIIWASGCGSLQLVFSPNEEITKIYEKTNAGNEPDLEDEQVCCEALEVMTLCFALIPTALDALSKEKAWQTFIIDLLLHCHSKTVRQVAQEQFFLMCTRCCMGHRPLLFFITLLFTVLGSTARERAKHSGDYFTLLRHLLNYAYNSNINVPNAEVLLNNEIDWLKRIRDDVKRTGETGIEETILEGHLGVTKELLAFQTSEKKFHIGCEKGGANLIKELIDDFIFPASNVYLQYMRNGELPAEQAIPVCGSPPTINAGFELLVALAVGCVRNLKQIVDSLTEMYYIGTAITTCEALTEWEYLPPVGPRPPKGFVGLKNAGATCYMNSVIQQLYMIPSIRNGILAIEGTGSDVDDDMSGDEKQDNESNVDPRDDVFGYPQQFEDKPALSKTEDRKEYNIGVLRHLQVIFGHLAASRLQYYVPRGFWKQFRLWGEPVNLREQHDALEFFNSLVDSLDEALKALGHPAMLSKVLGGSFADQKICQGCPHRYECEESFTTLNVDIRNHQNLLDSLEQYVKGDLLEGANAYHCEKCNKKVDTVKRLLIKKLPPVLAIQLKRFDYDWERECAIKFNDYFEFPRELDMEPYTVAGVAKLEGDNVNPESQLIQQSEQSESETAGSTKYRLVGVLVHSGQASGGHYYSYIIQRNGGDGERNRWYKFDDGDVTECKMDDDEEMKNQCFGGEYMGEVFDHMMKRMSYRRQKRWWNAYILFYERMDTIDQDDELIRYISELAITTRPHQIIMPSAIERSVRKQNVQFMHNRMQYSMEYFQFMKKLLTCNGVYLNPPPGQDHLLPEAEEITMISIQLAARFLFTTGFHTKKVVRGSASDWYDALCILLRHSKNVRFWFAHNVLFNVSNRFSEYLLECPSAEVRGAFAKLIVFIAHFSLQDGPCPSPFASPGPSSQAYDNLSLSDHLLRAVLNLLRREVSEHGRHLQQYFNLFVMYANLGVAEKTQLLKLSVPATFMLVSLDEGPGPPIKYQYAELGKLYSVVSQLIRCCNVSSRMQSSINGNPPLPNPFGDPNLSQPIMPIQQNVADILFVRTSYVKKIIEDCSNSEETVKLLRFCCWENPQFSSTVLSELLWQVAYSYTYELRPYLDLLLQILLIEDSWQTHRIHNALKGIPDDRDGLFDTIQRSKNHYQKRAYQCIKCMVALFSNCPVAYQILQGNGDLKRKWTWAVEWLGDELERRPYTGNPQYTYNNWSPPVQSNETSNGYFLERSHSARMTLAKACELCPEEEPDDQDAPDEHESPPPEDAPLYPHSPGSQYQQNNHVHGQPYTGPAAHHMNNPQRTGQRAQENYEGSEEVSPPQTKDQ
Chain of USP7 (Q93009 whole entry, looked up): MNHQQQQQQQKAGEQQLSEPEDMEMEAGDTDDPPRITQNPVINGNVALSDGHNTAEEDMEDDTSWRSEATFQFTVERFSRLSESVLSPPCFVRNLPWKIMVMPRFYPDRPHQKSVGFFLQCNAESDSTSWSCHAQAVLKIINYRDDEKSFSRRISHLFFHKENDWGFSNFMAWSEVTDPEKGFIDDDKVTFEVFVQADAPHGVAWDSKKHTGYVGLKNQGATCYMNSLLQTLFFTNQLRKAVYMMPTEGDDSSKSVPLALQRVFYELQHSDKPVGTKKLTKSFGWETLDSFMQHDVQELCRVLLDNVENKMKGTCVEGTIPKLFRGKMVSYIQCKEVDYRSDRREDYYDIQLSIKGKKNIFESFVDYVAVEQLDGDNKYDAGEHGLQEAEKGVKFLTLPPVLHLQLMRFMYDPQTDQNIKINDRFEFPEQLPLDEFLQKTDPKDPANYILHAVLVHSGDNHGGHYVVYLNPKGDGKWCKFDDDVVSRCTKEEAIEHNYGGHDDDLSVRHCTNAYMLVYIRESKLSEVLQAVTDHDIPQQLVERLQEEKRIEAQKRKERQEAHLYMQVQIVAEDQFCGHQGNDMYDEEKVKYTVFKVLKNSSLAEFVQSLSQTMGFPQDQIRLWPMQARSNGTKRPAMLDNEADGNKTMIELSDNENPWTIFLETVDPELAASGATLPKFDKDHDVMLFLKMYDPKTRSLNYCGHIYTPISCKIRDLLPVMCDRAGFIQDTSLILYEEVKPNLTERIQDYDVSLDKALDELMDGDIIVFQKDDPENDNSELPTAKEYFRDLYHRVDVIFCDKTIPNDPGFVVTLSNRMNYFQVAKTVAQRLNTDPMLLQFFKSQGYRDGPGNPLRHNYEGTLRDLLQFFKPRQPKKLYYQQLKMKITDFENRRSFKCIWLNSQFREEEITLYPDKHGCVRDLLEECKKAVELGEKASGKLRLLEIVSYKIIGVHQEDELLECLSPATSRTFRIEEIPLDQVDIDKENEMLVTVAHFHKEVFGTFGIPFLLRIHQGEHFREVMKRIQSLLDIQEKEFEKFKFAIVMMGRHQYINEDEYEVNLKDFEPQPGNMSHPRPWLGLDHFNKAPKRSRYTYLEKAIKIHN

CC(NC(=O)CCl)c1cc2n(n1)CCCC2.Cl (stereo not given)
inactive: USP42 0.487 | USP46 -0.0285 | USP47 0.43 | USP48 -0.017 | USP5 -0.437 | USP54 0.53 | USP7 -0.279 | USP8 0.0604 | USP9X -0.0806 | UniProt O00487 -0.00796
